# Measured values reported in the supplement of paper PMC10037445.
# “And” between values parts separate entries of the source, which are not always exact repeats. Equal entries are not always repeated. Over roughly 2,900 compounds, “NF-kB SEAP reporter activity, fold change vs agonist alone” has its median near 0.99; the highest 2% begin near 2.6. Many of the other results were omitted from the sample, so the highest values are more common in it than they were.
# Assays:
# RAW-Dual [1] = assay: NF-kB SEAP reporter activity, fold change vs agonist alone; higher = enhanced NF-kB activity; details: library stock concentration (final ~1000-fold dilution): 10 mM
# Outline: (§1)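 RAW-Dual macrophages were seeded in DMEM at 50,000 cells/well in 384-well plates, given 50 nL of library stock by pin tool, and given a PRR agonist 1 h later. Plates were held at 37 °C, 5% CO2 for 20 hours, after which supernatant was read for IRF by QuantiLuc luminescence and for NF-κB by QuantiBlue absorbance at 620 nm. Reporter activity is expressed as fold change over wells that received agonist alone. A well was called cytotoxic when IncuCyte confluency fell below 70% of agonist controls in both mask sets.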
# RAW-Dual [2] = assay: NF-kB SEAP reporter activity, fold change vs agonist alone; cytotoxicity flag (confluency mask): cytotoxic (confluency <70% of control); higher = enhanced NF-kB activity
# Outline: as §1
# RAW-Dual [3] = assay: NF-kB SEAP reporter activity, fold change vs agonist alone; cytotoxicity flag (confluency mask): not cytotoxic; higher = enhanced NF-kB activity
# Outline: as §1
# [4] = cytotoxicity flag (confluency mask): cytotoxic (confluency <70% of control), agonist: Imiquimod (TLR7) […]
# [5] = cytotoxicity flag (confluency mask): cytotoxic (confluency <70% of control), agonist: MPLA (TLR4) […]
# [6] = agonist: ODN 1826 (TLR9) 0.5 ug/mL
# [7] = agonist: Pam2CSK4 (TLR2/6) 0.1 ug/mL
# [8] = agonist: Pam3CSK4 (TLR2/1) 0.1 ug/mL
# [9] = cytotoxicity flag (confluency mask): not cytotoxic, agonist: Imiquimod (TLR7) […]
# [10] = cytotoxicity flag (confluency mask): not cytotoxic, agonist: MPLA (TLR4) […]
smiles,measurement,setting,value
NS(=O)(=O)OC[C@H]1C[C@@H](Nc2ccnc3cc(-c4cccc(SC(F)(F)F)c4)nn23)[C@H](O)[C@@H]1O,NF-kB SEAP reporter activity,RAW-Dual [1]; [4],0.145
same,NF-kB SEAP reporter activity,RAW-Dual [1]; [5],0.255
NS(=O)(=O)OC[C@H]1C[C@@H](Nc2ccnc3cc(-c4cccc(SC(F)(F)F)c4)nn23)[C@H](O)[C@@H]1O (library stock concentration (final ~1000-fold dilution): 10 mM),NF-kB SEAP reporter activity,RAW-Dual [2]; agonist: LPS (TLR4) 0.1 ug/mL,0.308
same,NF-kB SEAP reporter activity,RAW-Dual [2]; [6],0.19
same,NF-kB SEAP reporter activity,RAW-Dual [2]; [7],0.0814
same,NF-kB SEAP reporter activity,RAW-Dual [2]; [8],0.152
CCNC(=O)[C@]12CCC(C)(C)C[C@H]1[C@H]1C(=O)C=C3[C@@]4(C)C=C(C#N)C(=O)C(C)(C)[C@@H]4CC[C@@]3(C)[C@]1(C)CC2 (library stock concentration (final ~1000-fold dilution): 10 mM),NF-kB SEAP reporter activity,RAW-Dual [3]; agonist: LPS (TLR4) 0.1 ug/mL,0.324
same,NF-kB SEAP reporter activity,RAW-Dual [3]; [6],0.193
same,NF-kB SEAP reporter activity,RAW-Dual [3]; [7],0.0804
same,NF-kB SEAP reporter activity,RAW-Dual [3]; [8],0.173
CCNC(=O)[C@]12CCC(C)(C)C[C@H]1[C@H]1C(=O)C=C3[C@@]4(C)C=C(C#N)C(=O)C(C)(C)[C@@H]4CC[C@@]3(C)[C@]1(C)CC2,NF-kB SEAP reporter activity,RAW-Dual [1]; [9],0.15
same,NF-kB SEAP reporter activity,RAW-Dual [1]; [10],0.256
CC(O)C(=O)O.CN1CCN(c2ccc3nc(-c4c(N)c5c(F)cccc5[nH]c4=O)[nH]c3c2)CC1,NF-kB SEAP reporter activity,RAW-Dual [1]; [4],0.335
same,NF-kB SEAP reporter activity,RAW-Dual [1]; [5],0.591
CC(O)C(=O)O.CN1CCN(c2ccc3nc(-c4c(N)c5c(F)cccc5[nH]c4=O)[nH]c3c2)CC1 (library stock concentration (final ~1000-fold dilution): 10 mM),NF-kB SEAP reporter activity,RAW-Dual [2]; agonist: LPS (TLR4) 0.1 ug/mL,0.341
same,NF-kB SEAP reporter activity,RAW-Dual [2]; [6],0.18
same,NF-kB SEAP reporter activity,RAW-Dual [2]; [7],0.15
same,NF-kB SEAP reporter activity,RAW-Dual [2]; [8],0.219
C=C(CC(=O)OCCCCCCCC)C(=O)O (library stock concentration (final ~1000-fold dilution): 10 mM),NF-kB SEAP reporter activity,RAW-Dual [3]; agonist: LPS (TLR4) 0.1 ug/mL,0.76
same,NF-kB SEAP reporter activity,RAW-Dual [3]; [6],0.641
same,NF-kB SEAP reporter activity,RAW-Dual [3]; [7],0.455
same,NF-kB SEAP reporter activity,RAW-Dual [3]; [8],0.645
C=C(CC(=O)OCCCCCCCC)C(=O)O,NF-kB SEAP reporter activity,RAW-Dual [1]; [9],0.711
same,NF-kB SEAP reporter activity,RAW-Dual [1]; [10],0.955
NCC(O)(c1ccc(Cl)cc1)c1ccc(-c2cn[nH]c2)cc1 (stereo unspecified) (library stock concentration (final ~1000-fold dilution): 10 mM),NF-kB SEAP reporter activity,RAW-Dual [3]; agonist: LPS (TLR4) 0.1 ug/mL,0.342
same,NF-kB SEAP reporter activity,RAW-Dual [3]; [6],0.435
same,NF-kB SEAP reporter activity,RAW-Dual [3]; [7],0.236
same,NF-kB SEAP reporter activity,RAW-Dual [3]; [8],0.327
NCC(O)(c1ccc(Cl)cc1)c1ccc(-c2cn[nH]c2)cc1 (stereo unspecified),NF-kB SEAP reporter activity,RAW-Dual [1]; [9],0.966
same,NF-kB SEAP reporter activity,RAW-Dual [1]; [10],0.527
CN1C(=N)NC(C)(c2cc(NC(=O)c3ccc(F)cn3)ccc2F)CS1(=O)=O.O=C(O)C(F)(F)F (stereo unspecified),NF-kB SEAP reporter activity,RAW-Dual [1]; [9],0.873
same,NF-kB SEAP reporter activity,RAW-Dual [1]; [10],0.781
CN1C(=N)NC(C)(c2cc(NC(=O)c3ccc(F)cn3)ccc2F)CS1(=O)=O.O=C(O)C(F)(F)F (stereo unspecified) (library stock concentration (final ~1000-fold dilution): 10 mM),NF-kB SEAP reporter activity,RAW-Dual [3]; agonist: LPS (TLR4) 0.1 ug/mL,0.826
same,NF-kB SEAP reporter activity,RAW-Dual [3]; [6],0.731
same,NF-kB SEAP reporter activity,RAW-Dual [3]; [7],0.823
same,NF-kB SEAP reporter activity,RAW-Dual [3]; [8],0.856
O=C(OCC1OC(OC(=O)c2cc(O)c(O)c(OC(=O)c3cc(O)c(O)c(O)c3)c2)C(OC(=O)c2cc(O)c(O)c(OC(=O)c3cc(O)c(O)c(O)c3)c2)C(OC(=O)c2cc(O)c(O)c(OC(=O)c3cc(O)c(O)c(O)c3)c2)C1OC(=O)c1cc(O)c(O)c(OC(=O)c2cc(O)c(O)c(O)c2)c1)c1cc(O)c(O)c(OC(=O)c2cc(O)c(O)c(O)c2)c1 (stereo unspecified),NF-kB SEAP reporter activity,RAW-Dual [1]; [9],0.144
same,NF-kB SEAP reporter activity,RAW-Dual [1]; [10],0.319
O=C(OCC1OC(OC(=O)c2cc(O)c(O)c(OC(=O)c3cc(O)c(O)c(O)c3)c2)C(OC(=O)c2cc(O)c(O)c(OC(=O)c3cc(O)c(O)c(O)c3)c2)C(OC(=O)c2cc(O)c(O)c(OC(=O)c3cc(O)c(O)c(O)c3)c2)C1OC(=O)c1cc(O)c(O)c(OC(=O)c2cc(O)c(O)c(O)c2)c1)c1cc(O)c(O)c(OC(=O)c2cc(O)c(O)c(O)c2)c1 (stereo unspecified) (library stock concentration (final ~1000-fold dilution): 10 mM),NF-kB SEAP reporter activity,RAW-Dual [3]; agonist: LPS (TLR4) 0.1 ug/mL,1.25
same,NF-kB SEAP reporter activity,RAW-Dual [3]; [6],0.116
same,NF-kB SEAP reporter activity,RAW-Dual [3]; [7],1.04
same,NF-kB SEAP reporter activity,RAW-Dual [3]; [8],0.185
C=CC1CC1(NC(=O)C1CC(Oc2ncc(OC)c3ccc(Cl)cc23)CN1C(=O)C(NC(=O)OC(C)(C)C)C(C)(C)C)C(=O)NS(=O)(=O)C1CC1 (stereo unspecified) (library stock concentration (final ~1000-fold dilution): 10 mM),NF-kB SEAP reporter activity,RAW-Dual [2]; agonist: LPS (TLR4) 0.1 ug/mL,1.1
same,NF-kB SEAP reporter activity,RAW-Dual [2]; [6],0.915
same,NF-kB SEAP reporter activity,RAW-Dual [2]; [7],0.518
same,NF-kB SEAP reporter activity,RAW-Dual [2]; [8],0.508
C=CC1CC1(NC(=O)C1CC(Oc2ncc(OC)c3ccc(Cl)cc23)CN1C(=O)C(NC(=O)OC(C)(C)C)C(C)(C)C)C(=O)NS(=O)(=O)C1CC1 (stereo unspecified),NF-kB SEAP reporter activity,RAW-Dual [1]; [5],1.06
Cc1cc(Nc2cc(N3CCN(C)CC3)nc(/C=C/c3ccccc3)n2)n[nH]1.O=C(O)C(O)C(O)C(=O)O,NF-kB SEAP reporter activity,RAW-Dual [1]; [9],0.89
same,NF-kB SEAP reporter activity,RAW-Dual [1]; [10],0.85
Cc1cc(Nc2cc(N3CCN(C)CC3)nc(/C=C/c3ccccc3)n2)n[nH]1.O=C(O)C(O)C(O)C(=O)O (library stock concentration (final ~1000-fold dilution): 10 mM),NF-kB SEAP reporter activity,RAW-Dual [3]; agonist: LPS (TLR4) 0.1 ug/mL,0.407
same,NF-kB SEAP reporter activity,RAW-Dual [3]; [6],0.191
same,NF-kB SEAP reporter activity,RAW-Dual [3]; [7],0.297
same,NF-kB SEAP reporter activity,RAW-Dual [3]; [8],0.279
CNC(C)C(=O)NC(C(=O)N1CCCC1c1nc(C(=O)c2ccc(F)cc2)cs1)C1CCCCC1 (stereo unspecified) (library stock concentration (final ~1000-fold dilution): 10 mM),NF-kB SEAP reporter activity,RAW-Dual [2]; agonist: LPS (TLR4) 0.1 ug/mL,0.436
same,NF-kB SEAP reporter activity,RAW-Dual [2]; [6],0.764
same,NF-kB SEAP reporter activity,RAW-Dual [2]; [7],0.902
same,NF-kB SEAP reporter activity,RAW-Dual [2]; [8],0.517
CNC(C)C(=O)NC(C(=O)N1CCCC1c1nc(C(=O)c2ccc(F)cc2)cs1)C1CCCCC1 (stereo unspecified),NF-kB SEAP reporter activity,RAW-Dual [1]; [4],1.16
same,NF-kB SEAP reporter activity,RAW-Dual [1]; [5],0.714
O=c1cc(-c2ccc(O)cc2)oc2cccc(O)c12,NF-kB SEAP reporter activity,RAW-Dual [1]; [9],1.07
same,NF-kB SEAP reporter activity,RAW-Dual [1]; [10],1.37
O=c1cc(-c2ccc(O)cc2)oc2cccc(O)c12 (library stock concentration (final ~1000-fold dilution): 10 mM),NF-kB SEAP reporter activity,RAW-Dual [3]; agonist: LPS (TLR4) 0.1 ug/mL,1.55
same,NF-kB SEAP reporter activity,RAW-Dual [3]; [6],1.15
same,NF-kB SEAP reporter activity,RAW-Dual [3]; [7],1.09
same,NF-kB SEAP reporter activity,RAW-Dual [3]; [8],1.82
O=C(O)CSc1cc(NS(=O)(=O)c2ccc(Br)cc2)c2ccccc2c1O,NF-kB SEAP reporter activity,RAW-Dual [1]; [9],1.12
same,NF-kB SEAP reporter activity,RAW-Dual [1]; [10],2.21
CC(C)(C)C(=O)Oc1ccc(S(=O)(=O)Nc2ccccc2C(=O)NCC(=O)O)cc1,NF-kB SEAP reporter activity,RAW-Dual [1]; [9],0.966
O=C(O)CSc1nnc(Br)n1-c1ccc(C2CC2)c2ccccc12 (library stock concentration (final ~1000-fold dilution): 10 mM),NF-kB SEAP reporter activity,RAW-Dual [3]; agonist: LPS (TLR4) 0.1 ug/mL,1.32
same,NF-kB SEAP reporter activity,RAW-Dual [3]; [6],1.01
same,NF-kB SEAP reporter activity,RAW-Dual [3]; [7],1.24
same,NF-kB SEAP reporter activity,RAW-Dual [3]; [8],1.18
CC(C)(C)C(=O)Oc1ccc(S(=O)(=O)Nc2ccccc2C(=O)NCC(=O)O)cc1 (library stock concentration (final ~1000-fold dilution): 10 mM),NF-kB SEAP reporter activity,RAW-Dual [3]; agonist: LPS (TLR4) 0.1 ug/mL,1.36 and 1.08
same,NF-kB SEAP reporter activity,RAW-Dual [3]; [6],0.906 and 0.939
same,NF-kB SEAP reporter activity,RAW-Dual [3]; [7],1.39 and 1
same,NF-kB SEAP reporter activity,RAW-Dual [3]; [8],0.652 and 1.02
O=C(O)CSc1nnc(Br)n1-c1ccc(C2CC2)c2ccccc12,NF-kB SEAP reporter activity,RAW-Dual [1]; [10],0.983
O=C(O)CSc1cc(NS(=O)(=O)c2ccc(Br)cc2)c2ccccc2c1O (library stock concentration (final ~1000-fold dilution): 10 mM),NF-kB SEAP reporter activity,RAW-Dual [3]; agonist: LPS (TLR4) 0.1 ug/mL,3.16
same,NF-kB SEAP reporter activity,RAW-Dual [3]; [6],1.31
same,NF-kB SEAP reporter activity,RAW-Dual [3]; [7],1.24
same,NF-kB SEAP reporter activity,RAW-Dual [3]; [8],2.31
